KB-V1 cytotox = kills drug-selected multidrug resistant KB-V1 cells | KB-V1 MDR cells viability, CellTiter-Glo, 72 h | Potency, µM (highest dose often 46.1 µM), actives largely listed as cytotoxic | 400,000 compounds, 3.4% hits | AID 1347076; further: on the % scale 0 is the no-effect control and ±100 the full control effect; nearly all actives have a fitted effect of over 60% in size
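In this primary screen, KB-V1 cells overexpressing P-gp are incubated with library compounds (lowest to highest concentration) for 72 h at 37 degrees C before a luminescent ATP viability read.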
SW480 rerep = DNA re-replication induction in SW480 cells | SW480 DNA re-replication, Hoechst DNA content imaging, 48 h | Potency, µM (top dose mostly 46.1 µM), inactives show at the highest dose re-replication activation, hits mostly activators | 340,000 compounds, 1.8% hits | AID 624297; further: % of control where 0% means no effect; nearly all actives have a fitted effect of over 55% in size
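Image-based DNA-content assay: after two days of treatment, nuclei were labelled with the DNA dye Hoechst and imaged, and hits were compounds raising the count of nuclei showing high fluorescence intensity.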
KB-3-1 cytotox = kills parental KB-3-1 adenocarcinoma cells; AID 1347075; Potency, µM (series often up to 46.1 µM), actives largely listed as cytotoxic; 400,000 compounds, 1.4% hits; KB-3-1 viability, CellTiter-Glo ATP luminescence, 72 h; further: on the % scale 0 is the no-effect control and ±100 the full control effect; nearly all actives have a fitted effect of over 60% in size
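Luminescent ATP read-out (CellTiter-Glo) measures survival of drug-naive KB-3-1 cells after 72 h compound exposure at 37 °C. Titration series was screened from lowest to highest concentration, with DMSO vehicle plates as background controls.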
HT1080 IDH1KD tx = HT-1080 IDH1 knockdown cell toxicity (counter line); Potency, µM (top dose mostly 46.1 µM), without a hit: at the top dose activity, negative = toxicity, hits mostly cytotoxic; AID 686971; 360,000 compounds, 2% hits; HT-1080 IDH1 knockdown viability, ATP luminescence, 48 h;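 further: 0% = DMSO wells and -100% = cell-free medium wells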
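After a 2 h attachment period, IDH1KD HT-1080 cells took pin-transferred compound for 48 h at 37 °C; ATP-based luminescence after 10 min room-temperature reagent incubation reported viability.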
MCF10A rerep = DNA re-replication induction in MCF 10a cells | MCF 10A DNA re-replication, Hoechst nuclear intensity, 48 h | 350,000 compounds, 2.9% hits | Potency, µM (doses to about 46.1 µM), inactives show top-dose activity, positive = re-replication, actives largely listed as activators | AID 624296; further: % of control where 0% means no effect; nearly all actives have a fitted effect of over 50% in size
HT1080-NT tox = kills 2HG-producing HT-1080-NT fibrosarcoma cells; HT-1080-NT fibrosarcoma viability, CellTiter-Glo ATP luminescence, 48 h; Potency, µM (top dose mostly 46.1 µM), without a hit: at the top dose activity, negative = less viability, most hits filed as cytotoxic; 360,000 compounds, 1.6% hits; AID 686970;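 further: NT is the 2HG producing partner of a matched IDH1 knockdown line; 0% = DMSO-treated cells and -100% = media-only wells without cells; nearly all actives have a fitted effect of over 55% in size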
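Toxicity toward the 2HG-producing NT line was scored as %Activity, normalised to DMSO and no-cell wells, from CellTiter-Glo luminescence after 48 hours' treatment.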
* marks the source's active call; other numbers are inactive results; i = inactive; ? = inconclusive; / = no result given; [ ] = another dose, or the depositor's remark. In the library only some 7.9% were active in any assay of this set; here they are far more common. The call rests on the fitted dose curve; in most records, active means well fitted curve in the direction sought with a large enough effect; inconclusive means small, poorly fitted or top-dose-only effect, or another doubt; inactive means no such curve, though single readings can be large; an effect the other way counts as inactive or inconclusive. Potency means the concentration at half of the fitted maximal effect.

SMILES | KB-V1 cytotox | SW480 rerep | KB-3-1 cytotox | HT1080 IDH1KD tx | MCF10A rerep | HT1080-NT tox
CCCCc1c(Cc2ccccc2)ncn1CCc1ccccc1OC | 18.4µM* | / | 20.6µM* | 18.4µM* | / | ?
Cn1c(CSCc2ccc(F)cc2)nnc1SCC(=O)Nc1nccs1 | 23.1µM* | -0.4% | ? | -1.8% | 7.2% | -27.2%
COc1ccc2nc(NC(=O)Nc3cccc4ccccc34)sc2c1 | i | -19.2% | i | ? | 9.2µM* | ?
C/C(=N\Nc1nc(-c2ccccc2)cs1)c1cccs1 | i | -1.9% | i | -1.1% | 1.9% | -3.7%
CCSc1cc(N2CCCC2)nc(-c2ccccc2Cl)n1 | ? | -2.4% | i | -2.1% | -4.9% | 1.7%
CC(O)(c1cccc(F)c1)c1nc(-c2cccc(C(F)(F)F)c2)cs1 (centres undefined) | i | / | i | ? | / | 20.6µM*
Cc1ccc(NC(=O)CSc2nc3ccccc3nc2N2CCOCC2)c(C)c1 | i | 10.0% | ? | 17.4% | 33.7% | 17.6%
Cc1ccc(NC(=S)N(CCN(C)C)Cc2cc3cccc(C)c3[nH]c2=O)cc1 | 3.26µM* | 20.6µM* | i | -18.9% | ? | -10.0%
Cc1cccc(NC(=S)NNC(=O)c2csc3c2CCC(C)C3)c1 (centres undefined) | 23.1µM* | 6.8% | i | ? | ? | -7.4%
O=C(CCCN1C(=O)/C(=C/c2cccc(Br)c2)SC1=S)NCCCN1CCOCC1 | ? | -1.9% | ? | ? | 23.1µM* | ?
COc1ccc(S(=O)(=O)N2CCC(C(=O)N3CCOCC3)CC2)cc1Cl | i | -12.8% | i | 3.8% | 1.7% | 0.5%
CCCCNCc1ccc(OCc2ccc(Cl)nc2)c(OC)c1 | i | -1.4% | i | 3.2% | ? | -16.3%
COc1cccc(CCNC(=O)c2cnc3sc(N4CCCCCC4)nn3c2=O)c1 | i | / | i | / | / | /
CCCCn1c(=O)nc2n(-c3ccc(Cl)cc3)c3ccccc3cc-2c1=O | 8.2µM* | -3.9% | i | 0.4% | -5.5% | -3.4%
Cc1ccccc1NC(=O)c1cccc2nc3ccccc3nc12 | ? | 18.4µM* | ? | -0.9% | ? | -8.6%
COc1cc(C#Cc2c(-c3ccccc3)n(C)c3ccccc23)cc(OC)c1 | i | 12.7% | i | -0.1% | ? | -5.4%
COc1cccc(CN2C(=O)Nc3ccccc3C(=O)N2C(C)(C)C)c1 | i | 3.3% | i | 9.1% | 12.4% | 13.7%
N#Cc1ccccc1Sc1ccccc1C(=O)Nc1ccc(Br)cc1 | 18.4µM* | 6.8% | i | -0.6% | 9.1% | 0.7%
CCN1CCN(CCNC(=O)c2ccc(/C=C3/Sc4ccccc4N(Cc4ccccc4C)C3=O)cc2)CC1 | i | 7.31µM* | ? | 20.6µM* | 18.4µM* | 14.6µM*
Cc1ccc(S(N)(=O)=O)cc1NC(=O)C1CC2CCC1C2 (centres undefined) | i | -5.1% | i | 3.3%[9.24 µM] | -2.0% | 2.7%
C/C(=N\NC(=O)c1cccc(Cl)c1)C1C(=O)c2ccccc2C1=O | 9.2µM* | 3.66µM* | 23.1µM* | 8.2µM* | ? | 13µM*
COc1c(N2CCN(C(=S)NCc3ccccc3)C(C)C2)c(F)cc2c(=O)c(C(=O)O)cn(C3CC3)c12 (centres undefined) | i | -0.4%[9.22 µM] | ? | 18.4µM* | 1.7% | ?
Cn1c(=N)n(CC(O)c2cccc3ccccc23)c2ccccc21 (centres undefined) | ? | ? | ? | -9.3%[9.24 µM] | 16.1% | 23.1µM*
Cc1cccc(C(=O)Nc2sc(-c3ccccc3)cc2C(=O)O)c1 | i | 0.9% | i | -3.7% | ? | -2.7%
Cc1ccc2nc(/C(C#N)=C\c3ccc([N+](=O)[O-])o3)[nH]c2c1 | i | ? | i | 2µM* | 9.2µM* | ?

Assay outcomes (PubChem BioAssay)
